System: PXR homodimer (NR concentration 270 nM)
Assay: PBM binding z-score (relative to random genomic background probes); higher = stronger binding; sequences stand for … in GC…GCGATTGACAGCGTAGAATGAAGG
Procedure, shortened: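 Custom Agilent 4×180K protein-binding microarrays carried double-stranded probes. Their 34-nt variable regions held direct-repeat seeds, single-nucleotide variants, half-site ablations and random human genomic background sequences. Arrays were incubated 1 h with ligand-free nuclear receptor dimers in PBS pH 7.4, 2% milk, 0.02% Triton X-100, 1 mM DTT, 0.2 mg/mL BSA and 0.4 mg/ml salmon testes DNA. Antibodies against each partner (one per run) detected binding, and scanned fluorescence was regression-normalized. Binding z-scores use random background probes as reference.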

Q: For ACTCGGAGTACAAAGGTCAGAGCTACGCCAGTGA, which PBM binding z-score is on record?
A: 0.393

Q: With GCTCGCAGGACAAGGTCAGAGCTTTGTCCGTAGA as the sequence, how does the PBM binding z-score read?
A: -0.47

Q: ATCGAAAGGTCGAAGGTGAGTATCCCCACCCGAA was tested. Which PBM binding z-score did it give?
A: -0.31

Q: How did the PBM binding z-score turn out when GTACCAAGGTGAATAGGTCGTTGAGGAGTAGGCG was run?
A: 0.0954

Q: How did the PBM binding z-score turn out when CCTACTGGGCCAAAAAGGTCATTGGTGCCGATAA was run?
A: 5.2

Q: How did the PBM binding z-score turn out when ACTATTAGTTGAGACGAGGGGAACCGATAGGTTG was run?
A: 0.29

Q: With TCAGACAGGTGAAGGTAACTTAGGTACGCAGTCG as the sequence, how does the PBM binding z-score read?
A: 0.206

Q: GCCAGCAGGCCATTTGGGTCACTCAATGACGGGC was tested. Which PBM binding z-score did it give?
A: 0.123

Q: For GCTATTAGTTGAAAGGGCAACTGAATGATTCTCG, which PBM binding z-score is on record?
A: 0.252

Q: With TAGCCTAGGTCAAATCGGGCCAGTATACGCTATA as the sequence, how does the PBM binding z-score read?
A: -0.306

Q: How did the PBM binding z-score turn out when CAAACTAGGTCATCGGAAGGTCAAAGTCCGCATG was run?
A: 1.97

Q: How did the PBM binding z-score turn out when GGAACTAGGGCATTCGAGTTGATAGCATGGCGAT was run?
A: -0.109

Q: For TCTTGAAGATCAACAGGAGGTTAAGAAAGATCGA, which PBM binding z-score is on record?
A: -0.127

Q: ACAGACAGGTGAGTGAAGGTATCTCAGCTGGACG was tested. Which PBM binding z-score did it give?
A: -0.293

Q: CAAACTAGGTCAAGCTCAAAGTCGGTTTGTGCCA was tested. Which PBM binding z-score did it give?
A: -0.401

Q: For AATACAGGGTCATCGTAGCCCAGAGTACGCACAG, which PBM binding z-score is on record?
A: 0.552

Q: Which PBM binding z-score does the source give for CCTGCTAGGTCATGGTAAGCTAATCTACAGTATG here?
A: -0.26

Q: GCTAGCAGGCCATTTGGGTCACTCAGTGACGGGC was tested. Which PBM binding z-score did it give?
A: -0.321

Q: With TCAGACAGGTGAAGATAACTCAGGTACGCAGTCG as the sequence, how does the PBM binding z-score read?
A: 0.241

Q: For CCAGACAGGTGAGAAGGTAACTTAGCCTCGATTA, which PBM binding z-score is on record?
A: 0.402

Q: Which PBM binding z-score does the source give for TAGCCTAGGTCATGCGGTCCAGTATAGTGTCGGC here?
A: 0.0796

Q: Which PBM binding z-score does the source give for ACTAGTTGGTCAGCGGAGGTCACACACAATTCGG here?
A: 1.8

Q: How did the PBM binding z-score turn out when TGAATGAGGTTAAAGATCACGGAACGTGGCGTCG was run?
A: -0.299

Q: With TATACAGGGTCAAAGGCCAGGGTACGAATGTCGA as the sequence, how does the PBM binding z-score read?
A: 0.905

Q: Which PBM binding z-score does the source give for CCTTACGGGACACGAGGTTATAGCACGACGAGCG here?
A: 0.477

Q: With CTACCAAGGTGAACAAGGTCGTTGAATACTATTC as the sequence, how does the PBM binding z-score read?
A: 2.05

Q: For CCGACTGGGACAAGGTTACCATAACGCACAGCCA, which PBM binding z-score is on record?
A: -0.361

Q: Which PBM binding z-score does the source give for CCTAGTTGGTCAAGTTCACACACGCTATAGGTAC here?
A: 5.51

Q: For ATTAGCAGGCCAAGTTTGGGTCACTCAAACAAAG, which PBM binding z-score is on record?
A: 0.144

Q: For GATACAGGGTCACGGCCAGAGTACGCGTATTGAT, which PBM binding z-score is on record?
A: 0.0972

Q: For GCTAGCAGGCCATTTGGGTCGCTCAATGACGGGC, which PBM binding z-score is on record?
A: -0.85

Q: TCTAGCAGGCCAGAGGCTCACTCAAGAGGTACGG was tested. Which PBM binding z-score did it give?
A: -1.3

Q: Which PBM binding z-score does the source give for ATCGAAAGGTCGAAGCTGAGTATACCCACCCGAA here?
A: 0.151

Q: CATTCAGGGTCAGCTAGGCCAGAGTAGGGACGGC was tested. Which PBM binding z-score did it give?
A: 0.0308

Q: Which PBM binding z-score does the source give for TTTGCTAGGTCAGTTGGTCAGCTAACGAGCTGCC here?
A: -0.599

Q: For ACAGACAGGTGCTGAAGGTAACTCAGGCTATCAT, which PBM binding z-score is on record?
A: -0.113

Q: Which PBM binding z-score does the source give for AGAAGGAGGTTAAGATCAGGGAAACAGAATACAT here?
A: 1.36

Q: How did the PBM binding z-score turn out when AGAATGAGGTTAAGATCAGGCAAACAGAATACAT was run?
A: -0.00329

Q: For CCTACTGGGCCAACGTCATTGATCAGTCAAAGCA, which PBM binding z-score is on record?
A: -0.509

Q: Which PBM binding z-score does the source give for GCTAGCAGGCCGTTTGGGTCACTCAATGACGGGC here?
A: -0.556
